Data published in PubChem BioAssay AID1745847 (National Center for Advancing Translational Sciences (NCATS), 2022).
Among all 2,100 compounds or so, about 670 (32%) were called active. Another 50% or so got no clear call; they are omitted. This is one part of the list. Unmarked numbers belong to inactive results. Calls follow the shape of the dose curve; as a rule, active = well fitted inhibition curve with a large enough effect; inconclusive = small, poorly fitted or top-dose-only effect; inactive = no such curve, though single readings can be large or run the other way.

assay: CMV-Luciferase Counterscreen for Inhibitors of ATXN expression; details: HEK-293 CMV-luciferase reporter, luminescence, 24 h; series mostly up to 57.5 µM; also: nearly all actives have a fitted effect of over 55% in size
% is scaled to controls: 0 for no effect and ±100 for the full control effect; potency is read from the fitted curve at half-maximal effect.

SMILES | Potency | activity change, negative = inhibition
NC(=O)c1cc([N+](=O)[O-])ccc1NCc1ccc(N)cc1 | 6.31 µM (active) | 
CC1CCCN(c2ncnc3c2cnn3-c2ccc(Cl)cc2)C1 (centres undefined) | 22.4 µM (active) | 
CCc1ccc(/C=C/C(=O)c2cc(Br)ccc(=O)c2O)cc1 | inactive | 
CN(C)CCNC(=O)c1ccc(Cl)c2cc3ccccc3nc12 | 10 µM (active) | 
N#Cc1cc2c(=O)n3ccccc3nc2n(-c2ccccc2Cl)c1=O | inactive | 
CCCC(=O)Nc1ccc2nc(SCC(=O)N3CCCC3)sc2c1 | inactive | 
N=c1c2c(n(Cc3ccc(Cl)cc3)c3c1CCC3)CCC2 | 0.708 µM (active) | 
COc1cnc(-c2ccccn2)nc1NC(C)C | 8.91 µM (active) | 
O=C(Cc1coc2cc3c(cc12)CCC3)OCC(=O)N1CCCC1=O | 15.8 µM (active) | 
COc1ccc(/C=C2\SC(=S)N(CCCC(=O)NNC(=O)c3ccccc3O)C2=O)cc1 | 3.98 µM (active) | 
Cn1cccc1/C=N/N1CCN(Cc2ccccc2Cl)CC1 | inactive | 
O=C(CNC(=O)c1ccc(F)cc1)N/N=C/c1cc(Br)ccc1OC(=O)/C=C/c1ccco1 | 8.91 µM (active) | 
CCC(=O)NC(c1cc(Cl)c2cccnc2c1O)C(C)C (centres undefined) | 3.98 µM (active) | 
O=C(CCN1C(=O)C2CC=CCC2C1=O)Nc1nc(-c2ccc(F)c(F)c2)cs1 (centres undefined) | inactive | 
CN(C)c1ccccc1-c1cc(NC=O)c2ncc(-c3cccc(C(F)(F)F)c3)n2c1 |  | -12.7% [at 11.4 µM]
CC(C)N(C(=O)COC(=O)c1ccccc1C(=O)c1ccc(Cl)c([N+](=O)[O-])c1)C(C)C |  | -18% [at 11.4 µM]
O=S(=O)(c1ccc(Cl)cc1)N1CCN(Cc2ccc(O)c3ncccc23)CC1 | 8.91 µM (active) | 
CSc1nc(-c2ccc(Cl)cc2)nc(N)c1C#N |  | -7.46% [at 11.4 µM]
Cc1[nH]n2c(=O)cc(C(C)(C)C)nc2c1-c1ccccc1 | 3.55 µM (active) | 
Cc1cc(O)c(C(C)C)cc1N=Cc1ccc(N(C)C)cc1 |  | 0.592% [at 11.4 µM]

SMILES | Potency | activity change, negative = inhibition
Cc1ccc(S(=O)(=O)Nc2ccc(O)c3cccnc23)cc1 | 28.2 µM (active) | 
Cc1ccccc1OCC(=O)N/N=C/c1cccc2cccnc12 | 15.8 µM (active) | 
O=C(CSCC(=O)Nc1ccccc1)N/N=C/c1c(O)ccc2ccccc12 | 0.501 µM (active) | 
COc1ccc(/C=C/C(=O)c2cc3cccc(OC)c3oc2=O)cc1 | inactive | 
COc1cc(/C=C/c2ccc3cccc(O)c3n2)cc(OC)c1OC | inactive | 
NC(Cc1ccc(Cl)cc1)c1csc(Nc2nccc(C(F)(F)F)n2)n1 (centres undefined) | inactive | 
CCn1c2ccccc2c2cc(NC(=O)COC(=O)c3cccc(S(=O)(=O)NC)c3)ccc21 | inactive | 
CN(Cc1ccccc1)C1=CC(=[N+]2CCCC2)CC(C)(C)C1 | 0.447 µM (active) | 
COc1ccc(CNc2ncnc3c2[nH]c2ccccc23)cc1 | 2.82 µM (active) | 
O=C(N/N=C/c1cc([N+](=O)[O-])ccc1O)c1cccc(N2CCCC2=O)c1 | 7.94 µM (active) | 
CN(Cc1cnc2nc(N)nc(N)c2n1)c1ccc(C(=O)N[C@@H](CCC(=O)O)C(=O)O)cc1 | 0.0063 µM (active) | 
Cc1nc2ccc(NC(=O)c3ccc(S(=O)(=O)N(C)c4ccccc4)cc3)cc2s1 | 3.98 µM (active) | 
CC1(C)Cc2c(c(-c3ccco3)nc3sc4c(NCCN5CCOCC5)ncnc4c23)CO1 | inactive | 
CN(C)CCCN(C(=O)c1ccco1)c1nc2cc3c(cc2s1)OCO3 | inactive | 
CCn1c(C)cc(C(=O)CN2C(=O)c3ccccc3S2(=O)=O)c1C | 0.398 µM (active) | 
Cc1cc(C)c(C(=O)N2CCCC(N3CCN(c4cccc(C(F)(F)F)c4)CC3)C2)o1 (centres undefined) | 3.55 µM (active) | 
Cc1cc(OCc2nc(N)nc(N)c2-c2ccc(Cl)c(Cl)c2)ccc1[N+](=O)[O-] | 0.316 µM (active) | 
COc1cc(OC)cc(-c2cc3nc(C)c(CCC(=O)NCc4ccccc4)c(C)n3n2)c1 | 11.2 µM (active) | 
Cc1cccc(OCCSc2nc3ncnc(N)c3[nH]2)c1 | inactive | 
Cc1cc(=O)[nH]c(N=N/C(=N/Nc2ccccc2C)c2ccccc2)n1 | 1.58 µM (active) | 

SMILES | Potency | activity change, negative = inhibition
COc1ccc(-c2csc3ncnc(Sc4nnnn4C)c23)cc1 | 3.98 µM (active) | 
O=C(N/N=C/c1ccc([N+](=O)[O-])o1)c1ccc2c(c1)OCO2 | 12.6 µM (active) | 
NC(=S)n1[nH]c(-c2ccc([N+](=O)[O-])cc2)c(N=Nc2cccc(Cl)c2)c1=O | 3.55 µM (active) | 
C[C@@H]1C[C@@H]2O[C@H]2/C=C\C=C\C(=O)Cc2c(Cl)c(O)cc(O)c2C(=O)O1 |  | 25.3% [at 11.4 µM]
O=C1/C(=C/c2ccncc2)CCC/C1=C\c1ccncc1 | 8.91 µM (active) | 
COc1ccccc1-c1cc2nc(-c3ccccc3)cc(N3CCN(C(=O)c4ccoc4)CC3)n2n1 | 7.94 µM (active) | 
O=C(CSc1ccc2ccccc2c1)Nc1nc2ccccc2[nH]1 |  | 78.8% [at 11.4 µM]
CC(=O)c1cccc(-c2cnc3c(NC=O)cc(-c4ccccc4F)cn23)c1 |  | -18.2% [at 11.4 µM]
CCc1ccc(N2CC(C(=O)N/N=C/c3cc([N+](=O)[O-])ccc3O)CC2=O)cc1 (centres undefined) | 10 µM (active) | 
O=C(CSc1ccc2c(c1)OCCO2)Nc1ccc(Cl)cn1 | inactive | 
CCC(=O)NC(c1ccc(C)cc1)c1cc([N+](=O)[O-])c2cccnc2c1O (centres undefined) | 7.08 µM (active) | 
CCn1c2ccccc2c2cc(C3C(C#N)=C(N)Oc4n[nH]c(COC)c43)ccc21 (centres undefined) | 2.82 µM (active) | 
OCCNc1c2ccccc2nc2ccccc12 | 20 µM (active) | 
NC(=O)c1cccc(-c2ccnc3c2CC(C(=O)Nc2cccc(C(F)(F)F)c2)O3)c1 (centres undefined) | 3.98 µM (active) | 
NC(Cc1ccc(Cl)cc1)c1csc(Nc2cc(NCCCO)ncn2)n1 (centres undefined) | inactive | 
COc1ccc(C(=O)/C=C/c2cccc(OCc3ccccc3)c2)cc1CSCC(=O)O |  | -3.73% [at 11.4 µM]
O=C(CP(=O)(c1ccccc1)c1ccccc1)N/N=C/c1cc(Br)cc(Br)c1O | 1.78 µM (active) | 
COc1cc(C=CC(=O)c2cc(OC)c(OC)c(OC)c2)cc(OC)c1OC | 12.6 µM (active) | 
CCN(CC)CCC(=O)Nc1cccc2c1C(=O)c1ccccc1C2=O |  | -4.68% [at 11.4 µM]
